Results filed as inconclusive are left out. Unmarked numbers belong to inactive results. Active and inactive are the calls of the source. Calls come from the whole dose curve; as a rule, active = well fitted activation curve with a large enough effect in the repeat runs; inconclusive = weak or mixed curves; inactive = flat fitted curve, though single readings scatter.
Test: A CellTox Green Cytotoxicity Assay to monitor cytotoxicity in HEK293 cells - 16 hour (AID 1224888); note: nearly all actives have a fitted effect of over 35% in size
Conditions: CellTox Green fluorescence; series mostly up to 76.8 µM; activity change: at the top concentration
Source text: National Center for Advancing Translational Sciences [NCATS]
NIH Chemical Genomics Center [NCGC]
U.S. Environmental Protection Agency [EPA]
National Institutes of Environmental Health Sciences [NIEHS]
National Toxicology Program [NTP]
Cell-based models are critical for drug discovery. Determining the natural cytotoxic effects resulting from test compounds is an essential research activity. A CellTox Green Cytotoxicity Assay to monitor cytotoxicity in real time of continues cell culture during 40 hours of the compound treatment was used to screen Tox21 10K library compounds in Hek293 cells. CellTox Green Cytotoxicity Assay is a nonlytic, homogeneous, biofluorescent method to measure cytotoxicity in cell culture after experimental manipulation. The assay system uses a proprietary asymmetric cyanine dye that is excluded from viable cells but preferentially stains the dead cell's DNA. […] Viable cells produce no appreciable increases in fluorescence. Therefore, the fluorescence signal produced by the binding interaction with dead cell DNA is proportional to cytotoxicity.
The mixture of Hek293 cell suspension and reagents were dispensed at 600cells/6 ul/well in 1536-well tissue culture treated black solid bottom plates using a Multidrop dispenser. After the assay plates were incubated at a 37 C/5% CO2 incubator for 5 hours, 23 nL of compounds dissolved in DMSO, positive and negative controls was transferred to the assay plate by a pintool work station. The plates were incubated at 37 C for 40 hours. The fluorescence intensity were measured at 0h, 8h, 16h, 24h, 32h and 40h time points using ViewLux plate reader during compound treatment.
% is set by controls: 0 for no effect and ±100 for the full control effect; potency is the fitted concentration of half-maximal effect.

Structure (SMILES)	activity change	Potency
O=[N+]([O-])c1ccc(CO)cc1	4.75%	–
CCSCC	-16%	–
COc1cc([C@@H]2c3cc4c(cc3[C@@H](O[C@@H]3O[C@@H]5CO[C@@H](C)O[C@H]5[C@H](O)[C@H]3O)[C@H]3COC(=O)[C@H]23)OCO4)cc(OC)c1O	-3.53%	–
CCCCCCCCc1ccc(Nc2ccc(CCCCCCCC)cc2)cc1	-2.14% [at 35.3 µM, active compounds read high]	–
C/C(=N\[Si](C)(C)C)O[Si](C)(C)C	-18.2%	–
NC(=O)C1CO1 (stereo not given)	-1.68%	–
[Cl][Eu]([Cl])[Cl]	-6.79%	–
CSc1ccc(O)cc1C	9.45%	–
O=C1OC(=O)c2cc(-c3ccc4c(c3)C(=O)OC4=O)ccc21	0.672%	–
C/C=C/C(=O)C1=C(C)C=CCC1(C)C	2.5%	–
CCC(O)CO (stereo not given)	-3.11%	–
CN[C@H]1CC[C@@H](c2ccc(Cl)c(Cl)c2)c2ccc(S(N)(=O)=O)cc21	–	24.5 µM (active)
CCCOC(=O)c1ccc(O)cc1	2.39%	–
Nc1ccc(Oc2cccc(Oc3ccc(N)cc3)c2)cc1	-9.77%	–
CCN(CC)c1ccc2c(c1)Oc1cc(N(CC)CC)ccc1C21OC(=O)c2ccccc21	–	21.3 µM (active)
CCCCCCCCSCc1cc(C)c(O)c(CSCCCCCCCC)c1	-10.1%	–
C=COCCCC	25%	–
CN(C)CCOc1ccc(/C(=C(/CCCl)c2ccccc2)c2ccccc2)cc1	–	45.8 µM (active)
[Cl][Sc]([Cl])[Cl]	-0.589%	–
O=C1CCC(=O)N1	-26.4%	–

Structure (SMILES)	activity change	Potency
c1ccc2cc3c4ccccc4c4ccccc4c3cc2c1	2.16%	–
O=S(=O)(c1ccc(OCc2ccccc2)cc1)c1ccccc1O	-7.11%	–
Cc1cccc(C)c1C	-1.25%	–
CC(Cc1ccc(O)c(O)c1)C(C)Cc1ccc(O)c(O)c1 (stereo not given)	3.17%	–
c1ccc(-c2ccccc2-c2ccccc2)cc1	-0.658%	–
CCN(CCC#N)c1ccc(N=Nc2ccc([N+](=O)[O-])cc2)cc1	-14.1%	–
CCCCCCCCCCCC(=O)Cl	5.2%	–
Oc1cccc2c(O)cccc12	0.122%	–
CN1CC[C@H](c2c(O)cc(O)c3c(=O)cc(-c4ccccc4Cl)oc23)[C@H](O)C1	5.59% [at 35.3 µM, active compounds read high]	–
CN1CCN(CCCN2c3ccccc3Sc3ccc(Cl)cc32)CC1	-1.21% [at 35.3 µM, active compounds read high]	–
CCN(CC)c1ccc(N=Nc2ccccc2)cc1	-22.3%	–
CCCCCc1ccc(O)cc1	–	38.9 µM (active)
Cn1ccnc1	-12.2%	–
O=C(N[C@H](CO)[C@H](O)c1ccc([N+](=O)[O-])cc1)C(Cl)Cl	1.42%	–
CC(=O)Nc1ccc(N=Nc2cc(C)ccc2O)cc1	-1.39%	–
CN(C[C@@H](CC[N+]12CCC(C3CCCCC3)(CC1)CC2)c1ccc(Cl)c(Cl)c1)C(=O)c1cc(C(F)(F)F)cc(C(F)(F)F)c1	–	24.5 µM (active)
N#Cc1ccc(C/C(=N/NC(=O)Nc2ccc(OC(F)(F)F)cc2)c2cccc(C(F)(F)F)c2)cc1	-1.53%	–
CCN(CC)c1ccc(C=O)cc1	-12.5%	–
CCCCC/C=C\C=C\C(=O)OCC	7.54%	–
COc1cc(OC)nc(NC(=O)NS(=O)(=O)Nc2ccccc2C(=O)N(C)C)n1	-11%	–

From PubChem BioAssay (Tox21)
